# A selection: hits, their analogues and other compounds. The true share with any hit is near 19%.
# TDP1 cell CPT = growth inhibition of DT40 Tdp1-/-;hTDP1 cells with camptothecin (screen for TDP1 inhibitors). chicken DT40 Tdp1-/-;hTDP1 cells + 20 nM CPT, ATP luminescence, 48 h. Potency, µM (highest dose often 46.2 µM), usual class: inhibitors. 12% of 420,000 active; further: nearly all actives have a fitted effect of over 55% in size
#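 Cell growth measured by CellTiter-Glo luminescence after a minimum 48 h, 37 C compound exposure with 20 nM CPT in Tdp1-knockout DT40 cells stably expressing hTDP1, seeded 400/well; qHTS titration format.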
# HT1080 IDH1KD tx = kills HT-1080 cells with IDH1 knockdown | HT-1080 IDH1 knockdown viability, ATP luminescence, 48 h | Potency, µM (series often up to 46.1 µM), hits mostly cytotoxic | 2% of 360,000 active
#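 Luminescent ATP read-out (CellTiter-Glo, 10 min at room temperature) after 48 h compound exposure at 37 °C gave viability of IDH1-knockdown HT-1080 cells. Activity was normalised to DMSO and cell-free wells, then fitted as concentration-response curves.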
# KB-3-1 tox = kills parental KB-3-1 adenocarcinoma cells | KB-3-1 viability, CellTiter-Glo ATP luminescence, 72 h | Potency, µM (titrated, usually from 46.1 µM), usual class: cytotoxic | 1.4% of 400,000 active | AID 1347075; further: nearly all actives have a fitted effect of over 60% in size
#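 Here the drug-naive KB-3-1 line serves as comparator for MDR sub-line selectivity; cells received compound titrations, 72 h at 37 °C, then CellTiter-Glo readout.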
# KB-V1 MDR tox = KB-V1 MDR subline cytotoxicity | Potency, µM (top dose mostly 46.1 µM), actives largely listed as cytotoxic | KB-V1 MDR cells viability, CellTiter-Glo, 72 h | 3.4% of 400,000 active; further: nearly all actives have a fitted effect of over 60% in size
#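 Cells of the MDR subline KB-V1 are plated, dosed with compound at multiple concentrations, and incubated 72 h at 37 degrees C; CellTiter-Glo is then added and luminescence read after 10 min.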
# DT40 TDP1 no CPT = qHTS for Inhibitors of human tyrosyl-DNA phosphodiesterase 1 (TDP1): qHTS in cells in absence of CPT; DT40 Tdp1-/- hTDP1 cells, no CPT, ATP luminescence, 48 h; Potency, µM (series often up to 46.2 µM), usual class: inhibitors; 15% of 420,000 active; AID 686978, 2013; further: nearly all actives have a fitted effect of over 55% in size
#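 Camptothecin absent (DMSO only). Human TDP1-complemented DT40 knockout cells, 400 cells/well, 37 °C for minimum 48 hr; ATP measured via CellTiter-Glo, 30 min dark incubation, luminescence.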
# HT1080-NT tox = kills 2HG-producing HT-1080-NT fibrosarcoma cells; 1.6% of 360,000 active; Potency, µM (top dose mostly 46.1 µM), usual class: cytotoxic; HT-1080-NT fibrosarcoma viability, CellTiter-Glo ATP luminescence, 48 h; AID 686970;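 further: NT is the 2HG producing partner of a matched IDH1 knockdown line; nearly all actives have a fitted effect of over 55% in size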
#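 HT-1080-NT fibrosarcoma cells (2HG-overproducing), 750 cells/well in RPMI with 5% FBS, dosed after 2 h and incubated 48 h at 37C. CellTiter-Glo luminescence normalized to DMSO and no-cell wells; concentration-response curves fitted and classed.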
# A number is an active result; i = inactive; ? = inconclusive; nt = not tested or not shown; ! = repeats disagree. The call rests on the fitted dose curve; in most records, active means well fitted curve in the direction sought with a large enough effect; inconclusive means small, poorly fitted or top-dose-only effect, or another doubt; inactive means no such curve, though single readings can be large; an effect the other way counts as inactive or inconclusive.
SMILES,TDP1 cell CPT,HT1080 IDH1KD tx,KB-3-1 tox,KB-V1 MDR tox,DT40 TDP1 no CPT,HT1080-NT tox
c1ccc(-c2nn3c(Cn4nnc5ccccc54)nnc3s2)cc1,?,i,i,i,?,i
CC1CCC(NC(=O)c2ccc(CS(=O)(=O)c3c(Cl)cccc3Cl)o2)CC1 (stereo not drawn),14.6µM,nt,i,i,?,nt
CCN(CC)C(=O)Cn1c(=O)n(Cc2ccc(C(=O)NCCc3ccc(OC)c(OC)c3)cc2)c(=O)c2ccccc21,?,nt,i,?,?,nt
C=Cc1ccc(Cn2ccn(-c3ccc(F)c(F)c3)c(=O)c2=O)cc1,i,nt,nt,nt,i,nt
C=CCOC(=O)C(C#N)c1nc2ccccc2nc1N1CCN(c2ccccc2OCC)CC1 (stereo not drawn),i,i,i,i,i,i
CN(CC(=O)Nc1ccccc1Cl)C(=O)c1cccc(S(=O)(=O)N2CCN(Cc3ccccc3)CC2)c1,11.6µM,i,i,?,9.2µM,20.6µM
CSc1nn(Cc2ccc(F)cc2)c(N(C(C)=O)C(C)=O)c1S(=O)(=O)c1ccccc1,i,nt,i,i,?,nt
Cc1ccc(N2CC(NC(=O)C3CCCC3)CC2=O)cc1C (stereo not drawn),i,nt,nt,nt,i,nt
COCCNC(=O)c1ccc2c(c1)ncn2-c1cccc(C)c1,16.4µM,?,?,?,?,?
Cc1c(C(=O)NCc2ccc3c(c2)OCO3)sc2nc(-c3ccccc3)cn12,?,i,i,i,15µM,i
COCCN1C(=O)N(c2cccc(C)c2)C(=O)C1CC(=O)Nc1ccc(OC)cc1 (stereo not drawn),i,i,i,i,i,i
COc1cccc(N2CCN(C(=O)c3[nH]c(C)c(C(C)=O)c3C)CC2)c1,5.62µM,5.62µM,6.31µM,5.62µM,4.47µM,7.08µM
CCOC(=O)C1(CCOc2ccccc2)CCN(Cc2cccc(OC)c2)CC1,23µM,i,?,?,15µM,i
C[C@@H]1C=C[C@](Cc2ccccc2)(C(=O)NCC2CC2)N1C(=O)c1ccccc1,18.4µM,i,i,i,9.2µM,i
COc1ccc(-c2c(-c3cc(OC)cc(OC)c3)n(C)c3ccc(-c4ccc(N(C)C)nc4)cc23)cc1,21µM,i,i,i,18µM,i
COc1ccc(CCc2nnc(CCC(=O)N(C)Cc3ccnc4ccccc34)o2)cc1,?,21µM,i,i,4.6µM,?
CC1=C(C(=O)Nc2cccnc2)C(c2ccc(F)cc2)n2nc(-c3cccc(C)c3)nc2N1 (stereo not drawn),?,nt,i,i,?,nt
O=C(NCC(F)(F)F)c1cc2c(c(-c3cccc(-c4ccccc4F)c3)n1)[C@H](CCO)N(C(=O)CC1CC1)C2,16µM,?,?,16µM,21µM,?
CC1CCN(S(=O)(=O)c2ccc3c(c2)C(Cl)(Cl)C(=O)N3)CC1,10µM,i,i,i,16µM,i
O=C(CSc1nnc2ccccn12)NNC(=O)c1ccc(F)cc1,i,i,i,i,i,i
COc1cc2c3nnc(-c4ccc(F)cc4)c-3cn(Cc3ccccc3F)c2cc1OC,3.7µM,?,15µM,i,2.6µM,?
CCCc1cc(C(=O)NC2CCCN(Cc3ccccc3F)C2)no1 (stereo not drawn),i,i,i,?,i,i
CCOC(=O)C1=C(C)NC(C)=C(C(=O)OCC)C1c1cc2ccc(C)cc2[nH]c1=O,23µM,8.2µM,6.5µM,i,?,18µM
CCCCN(CC)C(=O)Cn1nc(Cc2ccncc2)c2ccccc2c1=O,i,i,i,i,i,i
CCOc1ccc(NC(=O)C2CCN(c3nnnn3-c3ccccc3)CC2)cc1,i,i,i,8.2µM,i,i
SMILES,TDP1 cell CPT,HT1080 IDH1KD tx,KB-3-1 tox,KB-V1 MDR tox,DT40 TDP1 no CPT,HT1080-NT tox
Cc1ccc2c(c1)N(CC(=O)N1CCCCC1)C(=O)CO2,i,i,?,?,i,i
CCc1ccc(NC(=O)Nc2cn(C)c(=O)c3ccccc23)cc1,21µM,nt,nt,nt,21µM,nt
COc1ccc(C(C)NC(=O)c2ccc(Cl)cc2)cc1OC (stereo not drawn),i,i,i,20.6µM,?,i
Cc1ccc(S(=O)(=O)N(CC(=O)Nc2ccc(C(C)C)cc2)Cc2ccccc2)cc1,?,nt,i,?,?,nt
Clc1cc(Cl)c(OCC#CI)cc1Cl,1.7µM,nt,nt,nt,1.9µM,nt
COc1ccc(-c2cn3c(n2)sc2cc(C(=O)Nc4cc(Cl)ccc4C)ccc23)cc1,6.5µM,nt,nt,nt,2.9µM,nt
COc1ccc(CCN(C)C(=O)c2cccc(S(=O)(=O)N3CCN(c4ccc(F)cc4)CC3)c2)cc1OC,15µM,?,?,?,16µM,i
COc1ccccc1-c1nc2c3ccccc3nc(=S)n2[nH]1,?,i,i,i,i,i
COC(=O)[C@@]1(Cc2ccc(F)cc2)[C@H]2c3cc(C(=O)N(C)C)n(Cc4ccc(C)o4)c3C[C@H]2CN1C(=O)c1ccccc1,16µM,21µM,?,16µM,21µM,?
O=[N+]([O-])c1ccc(S(=O)(=O)N/N=C/c2ccsc2)cc1,i,i,i,i,i,i
COC(=O)c1c(NC(=O)COC(=O)c2ccc(Cl)nc2)sc(C)c1C,i,i,i,i,i,i
CC1CCc2nc3ncn(CC(=O)Nc4cccc(C#N)c4)c(=O)c3cc2C1 (stereo not drawn),i,nt,i,?,?,nt
CCC(OC(=O)C(CC(C)C)NC(=O)c1ccccc1)C(=O)Nc1nnc(C)s1 (stereo not drawn),?,i,i,i,5.8µM,i
Cc1c(C)n(Cc2ccccc2)c2ncnc(Cl)c12,15µM,i,i,i,3.7µM,i
CCc1c(-c2cccc(Cl)c2)ncn1Cc1cccc(-c2ccccc2)c1,?,?,?,16.4µM,?,?

# Assay outcomes: PubChem, National Center for Advancing Translational Sciences (NCATS)
